Screening results from PubChem.
CYP2C9 activ: human CYP2C9 activators, primary screen, biochemical, luminescence. Cytochrome P450 2C9 (Homo sapiens), P11712. recombinant CYP2C9, luciferin-H conversion; hits give high values; factor 1 = untreated enzyme, 0 = blocked. activation factor at 5 µM. 96,000 compounds, 1.4% hits;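 active = activation factor of 2 or more for CYP2C9 at a 5 µM dose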
CYP2C9 inh: blockers of cytochrome P450 2C9 activity – biochemical, luminescence, ADME assay, primary screen | CYP2C9 Supersomes, luciferin-H conversion | inhibition, % at 5 µM | 96,000 compounds, 20% hits;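 active = blocking of liver enzyme CYP2C9 beyond about 50% at 5 µM, limit read from the data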
E-sel TNF inh: E-selectin induction blockers in HUVEC – imaging, immunofluorescence, high content, primary screen | HUVEC TNFa-induced E-selectin immunofluorescence | inhibition, % at 2 µM | 120,000 compounds, 0.71% hits;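 active = inhibition above the batch mean plus 3 SD, and confirmed as a hit on visual image review, cut at about 43% in these data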
F-actin modifier: modifiers of F-actin cytoskeleton organization, primary screen, imaging, HUVEC, phalloidin staining, high-content imaging; 91,000 compounds, 0.18% hits; AID 836, 2007; inhibition, % at 2 µM; HUVEC TNFa F-actin phalloidin imaging;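 active = inhibition above the batch mean plus 3 SD and confirmed as a hit by visual image inspection, cut at about 30% in these data, passing the limit was not always enough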
CYP2C19 inh: blockers of cytochrome P450 2C19 activity – biochemical, luminescence, ADME assay, primary screen | CYP2C19 Supersomes, luciferin-H EGE luminescence, 30 min | inhibition, % at 5 µM | 96,000 compounds, 21% hits | AID 778, 2007;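 active = CYP2C19 inhibition above a set limit at 5 µM in the primary screen, cut at about 50% in these data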
Target sequence (P33261 whole entry, looked up): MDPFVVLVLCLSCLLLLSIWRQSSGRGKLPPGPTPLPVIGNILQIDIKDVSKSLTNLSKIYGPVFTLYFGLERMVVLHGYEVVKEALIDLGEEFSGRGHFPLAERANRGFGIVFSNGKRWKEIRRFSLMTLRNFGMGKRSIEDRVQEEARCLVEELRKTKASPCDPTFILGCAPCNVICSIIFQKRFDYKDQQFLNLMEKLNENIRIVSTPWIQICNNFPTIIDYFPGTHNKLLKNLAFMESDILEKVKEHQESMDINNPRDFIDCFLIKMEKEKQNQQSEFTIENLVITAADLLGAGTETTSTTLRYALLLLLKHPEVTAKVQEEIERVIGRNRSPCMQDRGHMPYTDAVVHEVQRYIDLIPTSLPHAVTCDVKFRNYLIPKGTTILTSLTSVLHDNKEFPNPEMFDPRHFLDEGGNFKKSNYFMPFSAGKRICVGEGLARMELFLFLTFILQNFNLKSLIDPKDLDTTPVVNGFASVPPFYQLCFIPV
CYP2C19 act: human CYP2C19 activators, primary screen, biochemical, luminescence. Cytochrome P450 2C19 (Homo sapiens), P33261. recombinant CYP2C19, luciferin-H EGE luminescence; hits give high values; 0 = fully inhibited enzyme, 1 = untreated enzyme. activation factor at 5 µM. 96,000 tested, under 10 active;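 active = activation factor of at least 2 at 5 µM in the primary screen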
Large screens that a line does not name were inactive. In the library only some 22% were active in any assay of this set; here they are far more common.

O=C(Cn1nc(-c2ccccc2)ccc1=O)NCC1CCCO1 (stereo not drawn)	none
COC(=O)CSc1nnc(-c2sc3ccccc3c2Cl)o1	none
CCN(CC)S(=O)(=O)c1cccc(C(=O)N[C@H](C(=O)O)C(C)C)c1	none
COc1ccc(NC(=O)CN2CCN(CC(=O)Nc3ccc(OC)c(OC)c3)CC2)cc1	none (no result: F-actin modifier)
Cc1noc(C)c1CSc1nc2sc(C)c(C)c2c(=O)n1-c1ccccc1	CYP2C9 inh 50
CNc1cccc2c1C(=O)c1ccccc1C2=O	none (no result: CYP2C9 activ, CYP2C9 inh, F-actin modifier, CYP2C19 inh, CYP2C19 act)
CCC(=O)Nc1ccc(NC(=O)CSc2nnnn2C(C)C)cc1	CYP2C9 inh 68
O=S(=O)(c1cc(Cl)ccc1Br)N1CCCCC1	CYP2C9 activ 3.2, CYP2C19 inh 96.0
Cc1ccc(C(=O)Nc2c(C(=O)NCc3ccco3)cnn2-c2ccccc2)cc1	CYP2C9 inh 56
O=C(CSc1nnnn1-c1ccccc1F)Nc1nc2ccccc2s1	none
CC(=O)c1cc2c(cc1NC(=O)CSc1nc3ccccc3o1)OCO2	none
FC(F)(F)c1cc(C(F)(F)F)c2ccc(N3CCN(c4ccc(Cl)cc4)CC3)nc2n1	none
O=C(Cc1ccc(Cl)cc1)Nc1cccc(-c2nnc(-c3ccco3)o2)c1	CYP2C9 inh 77.6, CYP2C19 inh 80.4
N#C/C(C(=O)NCc1ccco1)=C1/SC(Cc2ccc(Cl)cc2)C(=O)N1c1ccccc1 (stereo not drawn)	none (no result: CYP2C9 activ, CYP2C9 inh, CYP2C19 inh, CYP2C19 act)
CCOC(=O)N1CCC(N(C(=O)Nc2ccc(Cl)c(Cl)c2)C(C)CC)CC1 (stereo not drawn)	CYP2C9 inh 84, CYP2C19 inh 89
O=C(Nc1cccc(NC(=O)c2sc3ccccc3c2Cl)c1)c1ccco1	none (no result: CYP2C9 activ, CYP2C9 inh, F-actin modifier, CYP2C19 inh, CYP2C19 act)
O=C(CNc1ccc2ccccc2c1)N/N=C/c1cc2ccccc2nc1Cl	none (no result: CYP2C9 activ, CYP2C9 inh, F-actin modifier, CYP2C19 inh, CYP2C19 act)
Cc1cc(NC(=O)c2cc(-c3ccc(C)s3)nc3ccccc23)no1	CYP2C9 inh 85.7, CYP2C19 inh 66.7
COc1ccc(CC(=O)Nc2nccs2)cc1OC	none (no result: CYP2C9 activ, CYP2C9 inh, F-actin modifier, CYP2C19 inh, CYP2C19 act)
COC(=O)c1ccc(C2/C(=C(/O)c3ccc(OC(C)C)cc3)C(=O)C(=O)N2c2cc(C)on2)cc1 (stereo not drawn)	none
Cc1ccccc1NC(=O)C1CCCN(S(=O)(=O)c2c(C)noc2C)C1 (stereo not drawn)	none
O=C1c2ccccc2C(=O)N1CN(C(=O)COc1ccccc1)c1ccccc1	CYP2C19 inh 58
Cc1ccc2cc(CN(Cc3cccs3)Cc3nnnn3CC3CCCO3)c(=O)[nH]c2c1C (stereo not drawn)	CYP2C19 inh 56
COc1ccc2nc(NC(=O)C3CCCN(S(=O)(=O)c4c(C)noc4C)C3)sc2c1 (stereo not drawn)	none (no result: F-actin modifier)
Cc1sc(NC(=O)c2ccco2)c(CN2CCN(c3ccccn3)CC2)c1C	CYP2C9 inh 89.0, E-sel TNF inh inconclusive, CYP2C19 inh 65.2
CCc1cc(/C(Cc2ccc3ccccc3n2)=N\O)c(O)cc1O	CYP2C9 inh 73, CYP2C19 inh 90
COCCn1c(C2CCCCC2)nc2sc3ccccc3c(=O)c2c1=O	CYP2C9 inh 76.7, CYP2C19 inh 61.4 (no result: E-sel TNF inh)
CS(=O)(=O)N(CC(=O)NCCC1=CCCCC1)C1CCCCC1	CYP2C9 inh 68.7, E-sel TNF inh inconclusive, CYP2C19 inh 71.0
COc1ccc(NC(NC(=O)c2ccc(OC)cc2)C(Cl)(Cl)Cl)cc1 (stereo not drawn)	CYP2C9 inh 84, CYP2C19 inh 66
CCn1c(SCC(=O)NC(C)c2ccccc2)nc2ccccc21 (stereo not drawn)	CYP2C19 inh 54
O=C1CNC(=O)/C1=C/c1ccc(O)cc1	none
Cc1cc(C(F)F)n2ncc(C(=O)N3CCc4ccccc4C3)c2n1	CYP2C19 inh 84
COC(=O)c1ccc(N2CCOCC2)c(F)c1	none
COc1ccc(NC(=O)N(CCO)Cc2cc3c(C)cc(C)cc3[nH]c2=O)cc1	none (no result: F-actin modifier)
CCc1nc2n[nH]c(N)c2c2c1CSC(C)(C)C2	none (no result: CYP2C9 activ, CYP2C9 inh, CYP2C19 inh, CYP2C19 act)
O=C(Nc1nc(-c2ccccc2)cs1)C1CCCCN1S(=O)(=O)c1ccccc1 (stereo not drawn)	CYP2C9 inh 92, CYP2C19 inh 72
O=C1C2CCCN2C(c2ccccc2)N1c1nccs1 (stereo not drawn)	E-sel TNF inh 85
CC(C)NS(=O)(=O)c1ccc(OCC(=O)NCC2CCCO2)c(Cl)c1 (stereo not drawn)	CYP2C9 inh 65.9, CYP2C19 inh 67.3
COc1ccc(C(=O)NC(=S)NC(C)(C)C)cc1Br	none
CC(C)Oc1ccc(C(CC(=O)O)NC(=O)C(Sc2ccccc2)c2ccccc2)cc1 (stereo not drawn)	none (no result: CYP2C9 activ, CYP2C9 inh, F-actin modifier, CYP2C19 inh, CYP2C19 act)
Cc1cc(NC(=O)/C=C/c2cccc(Cl)c2)n(-c2nc3ccccc3[nH]2)n1	none (no result: CYP2C9 activ, CYP2C9 inh, F-actin modifier, CYP2C19 inh, CYP2C19 act)
